OPRM1-OPRD1 inv = inverse agonists of MOR-DOR heterodimerization, primary screen, cell-based, luminescence | Mu-type opioid receptor (Homo sapiens) + Delta-type opioid receptor (Homo sapiens), … | 340,000 tested, 0.21% active | AID 504357, 2011 | cell-based MOR-DOR heterodimer luminescence, inverse agonism | inhibition, % at 9.3 µM; in the data active means inhibition above about 22%, passing the limit was not always enough
HTR5A inv ctr = HTR5A inverse agonists in luminescence cell assay, primary screen, counter-screen for OPRM1-OPRD1 heterodimer inverse agonist project, full-deck HTS. HTR5A cell line, inverse agonism. 340,000 tested, 0.083% active. inhibition, % at 9.3 µM; in the data active means inhibition mostly above about 23%, no sharp cut-off; inactive means mostly below about 18%
HTR5A ag ctr = HTR5A agonists in luminescence cell assay, primary screen, counter-screen for OPRM1-OPRD1 heterodimer agonist project, full-deck HTS | activation, % at 9.3 µM | cell-based | 5-hydroxytryptamine receptor 5A (Homo sapiens), P47898 | 340,000 tested, 0.61% active; in the data active means activation mostly above about 9.5%, no sharp cut-off; inactive means mostly below about 7.6%
MOR-DOR ag = agonists of OPRM1-OPRD1 heterodimerization, primary screen, cell-based, luminescence. Mu-type opioid receptor (Homo sapiens) + Delta-type opioid receptor (Homo sapiens), …. cells. activation, % at 9.3 µM. 340,000 tested, 0.3% active; in the data active means activation above about 18%
Hits are given with their value; n = inactive. Rows were chosen to be rich in hits. Some 1.1% of all compounds tested hit in one or more screens of this group.

SMILES | OPRM1-OPRD1 inv | HTR5A inv ctr | HTR5A ag ctr | MOR-DOR ag
O=C(Nc1ccc(Cl)cc1)c1cc2c(cc1O)[nH]c1ccccc12 | n | n | 14.0 | n
O=C(NCc1ccc(F)cc1)c1noc2c1CCCCC2 | n | n | 14.2 | n
O=C1c2ccccc2C(=O)N1Nc1ccc([N+](=O)[O-])cc1[N+](=O)[O-] | n | 35 | n | n
COc1ccc(/C=N/NC(=O)c2sccc2C)c2ccccc12 | n | n | 13 | n
CC(=O)Nc1ccc(S(=O)(=O)NC2(C(F)(F)F)NC(=O)N(C3CCCCC3)C2=O)cc1 (stereo not drawn) | n | n | 10 | n
CCOC(=O)N1CCc2c(sc3ncn(C)c(=O)c23)C1 | n | n | n | n
COc1ccc(N2CCN(CC(O)COc3c(OC)cccc3OC)CC2)cc1 (stereo not drawn) | n | n | n | n
Cc1nn(-c2ccccc2)c(Cl)c1CN(C(=O)CCl)c1ccc(Cl)cc1 | n | n | 49.5 | 67.5
O=C1CCCN2N=C(SCC(=O)Nc3nccs3)SC2=N1 | n | n | n | n
Cc1nc(NC(=O)c2ccccc2)sc1-c1csc(NCCc2ccccc2)n1 | n | n | n | n
Cc1ccc2nc(/C(C#N)=C\c3ccc([N+](=O)[O-])o3)[nH]c2c1 | n | n | 105.3 | 575.4
CC1CCN(CCCN2C(=O)C3C(C(=O)Nc4ccc(Cl)cc4)C4C=CC3(O4)C2C(=O)NC2CCCCC2)CC1 (stereo not drawn) | n | n | n | n
CC(=O)N(Cc1c(C)nn(-c2ccccc2)c1Cl)c1ccc(Cl)cc1 | n | n | n | n
Cc1ccc(C)c(N2CCN(C(=S)Nc3ccc4nc(N5CCOCC5)cc(C)c4c3)CC2)c1 | n | n | n | n
COc1ccc(-c2sc3ccc(N4CCOCC4)cc3c2C#CC2(O)CCCCC2)cc1 | n | n | 12.8 | n
Cc1cc(C)c(C)c(S(=O)(=O)N2CCN(C(=O)CNC(=O)c3ccco3)CC2)c1C | n | n | 13.7 | n
O=C(Nc1ccccn1)c1ccc2ccccc2n1 | n | n | 8.9 | n
CCCNc1[nH]c(=O)n(C)c(=O)c1N=O | n | n | 9.6 | n
COc1ccc(S(=O)(=O)Nc2ccccc2C(=O)N2CCCC2)cc1OC | n | n | n | n
O=C(CN(Cc1ccccc1)C(=O)CCl)c1cccc(Br)c1 | n | n | 37.8 | 33.2
COc1ccc(-c2nc(NC(=O)c3ccc(OCC(=O)Nc4ccc(F)cc4)c(OC)c3)sc2C)cc1 | n | n | 15 | 19
Cc1nc(-c2ccc(Cl)cc2)sc1C1(C)CC(c2ccc([N+](=O)[O-])cc2)=NO1 (stereo not drawn) | n | n | n | n
COc1cccc(C(=O)COc2ccc3ccc(=O)oc3c2)c1 | n | n | 12.0 | n
CC(C)n1c(N2CCN(C(=O)NCc3ccccc3)CC2)nc2ccccc21 | n | n | 10 | n
CN(C)C1(CNC(=O)c2cccc(S(=O)(=O)NCc3ccccc3)c2)CCCCC1 | n | n | n | n
SMILES | OPRM1-OPRD1 inv | HTR5A inv ctr | HTR5A ag ctr | MOR-DOR ag
O=C(Cc1c[nH]c2ccccc12)NCc1ccncc1 | n | n | 11 | n
COc1cc([C@H]2c3[nH]c4ccccc4c3C[C@H]3C(=O)N4[C@@H](c5cc(OC)c(OC)c(OC)c5)c5[nH]c6ccccc6c5C[C@H]4C(=O)N23)cc(OC)c1OC | n | n | n | 20.9
O=C(NNC(=S)Nc1ccccc1)Nc1ccccc1 | 34.6 | 23.4 | n | n
COc1ccccc1Nc1nc(N)nc(CCl)n1 | n | n | n | n
COc1ccc(Oc2nccc(-c3ccccc3)c2C#N)cc1 | n | n | 11 | n
COC(=O)CCC(=O)OC1(C)C(=O)C2=CN(C3CC3)C(c3ccc(OC)cc3)=CC2=C(Br)C1=O (stereo not drawn) | n | n | 9.4 | n
Cc1nc2sc(C(=O)OC(C)C)c(N)c2c(C)c1C | n | n | 8.8 | n
COc1ccc(NC(=O)c2[nH]c(C)c(C(C)=O)c2C)cc1S(=O)(=O)Nc1ccc(Br)cc1 | n | n | 13 | n
CC(=O)Nc1ccc(NC(=O)c2nc(S(=O)(=O)Cc3ccccc3)ncc2Cl)cc1 | n | n | n | n
CC(C)C1CCN(C(=O)C2CCC(=O)N(CCc3ccc(Cl)cc3)C2)CC1 (stereo not drawn) | n | n | n | n
COc1ccc(S(=O)(=O)N2CCOC23CCN(S(=O)(=O)c2c(C)cc(C)cc2C)CC3)cc1 | n | n | 11 | n
O=C(OCc1nnc(-c2ccc(Cl)cc2)o1)c1ccc(O)cc1 | n | n | n | n
CCn1c(=O)c(C(=O)NCc2ccccc2)c(O)c2ccccc21 | n | n | n | n
CCc1ccc(CNC(=O)CCc2nnc(CCc3ccc(OC)cc3)o2)nc1 | n | n | n | n
Cc1cc(C)nc(NNS(=O)(=O)c2c(C)cc(C(C)(C)C)cc2C)n1 | n | n | n | n
CC(=O)c1ccc2c3c(cccc13)CC2 | n | n | n | n
CC(C)n1nc(C(=O)OCC(=O)c2c[nH]c3ccccc23)c2ccccc2c1=O | n | n | 10.5 | n
CC(=O)Nc1ccc(NC(=O)C(C)OC(=O)c2cc(S(=O)(=O)N(C)C)ccc2N2CCCC2)cc1 (stereo not drawn) | n | n | n | n

Assay outcomes as filed in PubChem BioAssay.
